An excerpt weighted towards active compounds, which were near 2.7% of everything screened.
PAFAH1B2 inh = blocks human PAF acetylhydrolase 1b catalytic subunit 2; recombinant PAFAH1B2, FP-rhodamine activity probe, fluorescence polarization; 340,000 tested, 1.2% active; inhibition, % at 3.39 µM; P68402; AID 492953;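 active = inhibition above the mean of all tested compounds plus 3 SD, cut at about 24% in these data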;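 also: 0% = enzyme with DMSO and 100% = wells lacking PAFAH1B2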
Target sequence (P68402 whole entry, looked up): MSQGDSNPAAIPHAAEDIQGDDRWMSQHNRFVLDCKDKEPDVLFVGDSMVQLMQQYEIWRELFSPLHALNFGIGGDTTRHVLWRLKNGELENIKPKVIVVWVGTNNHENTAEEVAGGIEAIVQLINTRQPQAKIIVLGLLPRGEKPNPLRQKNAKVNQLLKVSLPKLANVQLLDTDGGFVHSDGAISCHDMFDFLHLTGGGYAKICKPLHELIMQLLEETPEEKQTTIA
PAFAH2 FP inh = inhibitors of human PAFAH2; Q99487; recombinant PAFAH2, FP-rhodamine activity probe, fluorescence polarization; inhibition, % at 3.39 µM; 340,000 tested, 0.99% active; AID 492956;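 active = inhibition above the mean over all tested compounds plus 3 SD, cut at about 30% in these data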;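 also: inhibitors block probe labeling of enzyme so polarization drops; 0% = enzyme with DMSO and 100% = wells lacking PAFAH2 protein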
TCR-CD3 inh = blocks the human TCR-CD3 interaction. TAMRA-labeled TCR probe fluorescence, biochemical. inhibition, % at 9.4 µM. 360,000 tested, 0.37% active; in the data active = inhibition above about 19%;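 also: recombinant mutant TCR 2C K166C tagged with TAMRA read by polarization; 0% = receptor in buffer alone and 100% = receptor with positive control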
PAFAH1B3 inh = PAFAH1B3 (human) inhibition. Q15102. recombinant PAFAH1B3, FP-rhodamine probe, fluorescence polarization. inhibition, % at 3.39 µM. 340,000 tested, 0.28% active. AID 492972;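 active = inhibition above the screen-wide average of all tested compounds plus 3 SD, cut at about 25% in these data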;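 also: 0% = enzyme with DMSO only and 100% = wells lacking PAFAH1B3 protein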
pPAFAH inh = inhibitors of human plasma PAF acetylhydrolase (pPAFAH). Q13093. recombinant pPAFAH, FP-rhodamine probe fluorescence polarization. inhibition, % at 3.39 µM. 330,000 tested, 1.5% active. AID 463082;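 active = inhibition above the mean inhibition across the screen plus 3 SD, cut at about 25% in these data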;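 also: inhibitors block binding of the rhodamine activity-based probe so polarization drops; 0% = enzyme with DMSO and 100% = wells lacking pPAFAH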
Target sequence (Q13093 whole entry, looked up): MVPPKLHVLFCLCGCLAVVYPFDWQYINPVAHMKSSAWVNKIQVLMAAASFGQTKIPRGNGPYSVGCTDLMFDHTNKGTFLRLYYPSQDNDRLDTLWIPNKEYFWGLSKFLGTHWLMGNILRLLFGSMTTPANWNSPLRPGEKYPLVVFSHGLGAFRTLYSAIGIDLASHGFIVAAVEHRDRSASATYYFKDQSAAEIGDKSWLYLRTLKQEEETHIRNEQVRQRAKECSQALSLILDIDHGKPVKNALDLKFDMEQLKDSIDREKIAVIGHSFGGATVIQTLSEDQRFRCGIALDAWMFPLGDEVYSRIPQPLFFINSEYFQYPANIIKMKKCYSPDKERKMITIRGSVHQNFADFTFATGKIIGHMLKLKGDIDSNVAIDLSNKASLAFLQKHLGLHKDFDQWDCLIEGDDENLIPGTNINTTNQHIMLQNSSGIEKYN
PAFAH2 confirm = PAFAH2 (human) inhibition, confirmed | 2,300 tested, 65% active | recombinant PAFAH2, FP-rhodamine activity probe, fluorescence polarization | inhibition, % at 3.39 µM | shares compounds with PAFAH2 FP inh;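 active = mean inhibition over three repeats above a set limit taken from the earlier primary screen, cut at about 30% in these data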;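 also: inhibitor blocks binding of rhodamine activity probe so polarization falls; 0% = enzyme with DMSO and 100% = wells lacking PAFAH2 protein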
* = called active by the depositor; . = no result given.

SMILES | PAFAH1B2 inh | PAFAH2 FP inh | TCR-CD3 inh | PAFAH1B3 inh | pPAFAH inh | PAFAH2 confirm
Nc1cc(Cl)ccc1C(=O)OCC(=O)NC1CCCCCCC1 | 0.9 | 47.4* | 4.2 | 0.2 | 7.4 | 41.5*
Cc1ccc(NS(=O)(=O)c2cc(C(=O)O)ccc2Cl)c(C)c1 | 18.0 | 54.0* | -4.0 | 1.5 | 6.0 | 2.8
COc1ccc(OC)c(S(=O)(=O)N2CCC(C(=O)NCc3cccnc3)CC2)c1 | 3.6 | 9.7 | -4.9 | -5.0 | 0.2 | .
CCCCn1c(N)c(N(CCOC)C(=O)COC(=O)COc2ccc(CC)cc2)c(=O)[nH]c1=O | 3.2 | 0.9 | -5.0 | 0.5 | 4.9 | .
O=C(NC1CC1)c1cc(Cl)nc2ccccc12 | -2.2 | -6.0 | -3.1 | -8.2 | . | .
O=C(NCc1cccc(Cl)c1)C1CCN(S(=O)(=O)c2ccc(F)cc2)CC1 | 7.3 | -2.3 | 4.7 | 9.1 | 0.9 | .
CCN(c1ccccc1)S(=O)(=O)c1ccc(Cl)c(NC(=O)CN(C)Cc2cccc(F)c2)c1 | 1.0 | -1.5 | -0.5 | -2.9 | . | .
CC(=O)Nc1ccc(N2CCc3c(C)c(C#N)c4nc5ccccc5n4c32)cc1 | . | . | . | . | 4.6 | .
N/C(Cc1ccc(Cl)cc1)=N\OC(=O)C1CCCCC1 | 3.4 | 40.5* | -10.3 | 10.6 | 0.9 | 41.7*
NC(=O)c1ccc(NC(=O)COC(=O)/C=C/c2cccs2)cc1 | 1.1 | 17.2 | 4.8 | 6.2 | -1.2 | .
O=C1c2ccccc2C(=O)N1OCCCN1C(=O)c2ccccc2S1(=O)=O | 3.0 | 3.5 | 2.3 | 2.1 | . | .
CCCCCCCCCC(=O)Nc1cccnc1 | . | . | . | . | 3.6 | .
Cc1cccc(C(=O)O/N=C(\N)Cc2ccc([N+](=O)[O-])cc2)c1 | 0.2 | 37.3* | 4.7 | 5.4 | 15.2 | 29.6
COC(=O)c1cc(COC(=O)c2ccc(OC)c(S(=O)(=O)N3CCCC3)c2)oc1C | 2.1 | 40.8* | 2.4 | 8.2 | . | 23.1
CC1CCCC(NC(=O)COC(=O)/C=C/c2ccc(F)cc2)C1C (stereo unspecified) | 0.1 | 64.7* | 0.4 | 5.4 | 8.2 | 68.6*
CCn1cc(C(=O)N2CCCC(N3CCN(c4ccccc4C)CC3)C2)cn1 (stereo unspecified) | -5.2 | 0.6 | 2.3 | 7.2 | 0.4 | .
COc1ccccc1NC(=O)C(=O)NCCC1CCCCN1S(=O)(=O)c1ccc(F)cc1 (stereo unspecified) | 2.5 | -1.1 | 3.3 | 7.1 | 5.9 | .
COc1ccc(C2CC(=O)C(c3ccc(C#N)cc3)=CN2Cc2ccccc2)cc1 (stereo unspecified) | . | . | -3.2 | . | . | .
CCN(CC)S(=O)(=O)c1ccc(/C=C/C(=O)OCC(=O)Nc2cccc3ccccc23)cc1 | -0.8 | 52.7* | 5.3 | -7.3 | 20.8 | 62.1*
COc1ccc(C(=O)OCC(=O)NC(=O)NC2CCCC2)cc1OC | -3.7 | 30.0* | 1.6 | 9.0 | -3.2 | 26.8
CC1(OC(=O)C2CCCC2)C(=O)C=C2C=C(c3ccsc3)N(CCCCO)C=C2C1=O (stereo unspecified) | 5.2 | -0.5 | -0.8 | 14.4 | 3.5 | .
Cc1noc(C)c1COc1ccc(C(=O)OCC(=O)NC23CC4CC(CC(C4)C2)C3)cc1 | 1.9 | 81.4* | 9.7 | 7.4 | 10.6 | 80.0*
CC(C)C(=O)NC(=O)COC(=O)/C=C/c1cccs1 | 1.8 | 53.5* | -7.8 | 7.0 | 5.1 | 42.4*
COc1cccc(NC(=O)COC(=O)c2ccccc2F)c1 | -2.0 | 76.2* | -7.2 | 6.8 | 13.2 | 70.2*
COc1ccc(COC[C@H](C)[C@H](O)[C@@H](C)[C@H]2OC(=O)[C@@H]2C)cc1 | -2.7 | 69.1* | 2.1 | 7.6 | 10.2 | 78.1*
SMILES | PAFAH1B2 inh | PAFAH2 FP inh | TCR-CD3 inh | PAFAH1B3 inh | pPAFAH inh | PAFAH2 confirm
CCCN(C(=O)COC(=O)C12CCC(=O)N1c1ccccc1S2)c1c(N)n(Cc2ccccc2)c(=O)[nH]c1=O (stereo unspecified) | 4.0 | -1.1 | -2.3 | 2.1 | 4.2 | .
Cc1ccc(C(=O)Oc2ccc(Br)cc2C(=S)N2CCOCC2)cc1 | 4.1 | 32.4* | -0.5 | 4.1 | 10.4 | 32.9*
COc1ccc(C2CC(c3ccccc3O)=NN2c2ccccc2)cc1 (stereo unspecified) | -1.8 | 4.2 | -7.3 | 8.8 | 2.0 | .
COc1cccc(C(=O)O/N=C(\N)Cc2ccc(Cl)cc2)c1 | 5.3 | 69.2* | 1.8 | 3.9 | 18.8 | 55.9*
CSc1ncccc1C(=O)OCC(=O)NC1CCCCC1 | -3.6 | 38.0* | 4.6 | -5.8 | 2.4 | 36.5*
Cc1ccccc1C1C2=C(Nc3[nH]n(-c4ccccc4)c(=O)c31)c1ccccc1C2=O (stereo unspecified) | . | . | . | . | 5.6 | .
CC(=O)N1CCN(c2nc(C)nc3sc4c(c23)CCC(C)C4)CC1 (stereo unspecified) | 0.7 | 30.2* | 1.7 | -7.6 | 3.4 | 14.1
O=C(O)c1ccc(CSCc2ccccc2)o1 | . | . | 5.2 | . | . | .
CNc1ccc(C(=O)OCC(=O)NC(=O)NC2CCCC2)cc1[N+](=O)[O-] | 3.8 | 41.4* | 2.1 | -1.2 | 3.2 | 18.0
COc1ccc(C(=O)Oc2ccc(Br)cc2C(=S)N2CCOCC2)cc1 | 1.5 | 51.8* | 10.6 | 8.2 | 17.5 | 36.4*
CCCCn1c(N)c(N(CCOC)C(=O)c2cccc(N3C(=O)c4ccccc4C3=O)c2)c(=O)[nH]c1=O | -2.8 | 44.8* | -2.2 | 2.6 | 6.1 | -2.4
CC(=O)Nc1ccc(NC(=O)CC23CC4CC(CC(C4)C2)C3)cc1 | 10.2 | 13.2 | 1.8 | 8.6 | 3.9 | .
Cc1ccc(S(=O)(=O)N(C)C)cc1NC(=O)COC(=O)/C=C/c1ccc2c(c1)OCO2 | -2.1 | 56.9* | 7.4 | -0.2 | 2.8 | 47.3*
CCOC(=O)CCCCC(=O)c1[nH]c(=O)[nH]c1CSc1nc(C)cc(=O)[nH]1 | 4.8 | -0.9 | 2.5 | -0.1 | 2.2 | .
Cc1ccc(C(=O)OCC(=O)NCc2ccc(Cl)cc2Cl)o1 | 8.2 | 55.8* | 2.6 | 1.4 | 4.4 | 41.6*
Cc1csc(SCC(=O)Nc2nncs2)n1 | 6.7 | 2.3 | 5.7 | 10.0 | -0.7 | .
COc1cc(OC)cc(-c2nc3ccccc3c(=O)o2)c1 | 1.4 | 54.5* | 6.2 | -0.6 | 6.1 | 67.9*
N#C/C(=C\c1c(Cl)cccc1Cl)c1nc2ccccc2o1 | -2.3 | 32.9* | -2.9 | 0.3 | 1.2 | 33.5*
CCOc1ccc2nc(SCC(=O)NCc3ccco3)sc2c1 | -0.2 | -5.8 | -1.1 | -3.3 | 5.9 | .
CCOC(=O)[C@]12CCCC=C1N(Cc1cccc3ccccc13)C(=O)[C@H](CC(=O)NCC1CCCCC1)C2 | . | . | -3.5 | . | . | .
O=C1CNC(c2ccccc2)C(c2ccccc2)N1 (stereo unspecified) | . | . | 4.2 | . | . | .
O=C(NCc1ccccc1)[C@H]1CCCN1C(=O)[C@H]1CCCN1C(=O)c1cccc(F)c1 | . | . | 2.3 | . | . | .
COc1ccc(C(=O)OCC(=O)NC2CC2)cc1S(=O)(=O)N1CCOCC1 | 3.6 | 51.7* | 3.4 | 6.8 | 1.1 | 38.7*
CCN(CC)S(=O)(=O)c1ccc(/C=C/C(=O)OCC(=O)Nc2cccnc2Cl)cc1 | -0.3 | 67.2* | 7.9 | 7.8 | 5.9 | 55.2*
Cc1ccc(/C=C2/SC(=S)N(CCCC(=O)Nc3cc([N+](=O)[O-])ccc3O)C2=O)cc1 | 4.1 | 32.4* | -1.2 | 8.9 | 7.6 | 15.7
Cc1cc2c(=O)oc(-c3ccccc3Br)nc2s1 | 3.1 | 69.3* | -6.4 | 4.7 | . | 51.6*
CCCCc1c(-c2ccccc2OC)ncn1C(C)c1ccccc1 (stereo unspecified) | . | . | -6.8 | . | . | .
O=C(COC(=O)c1ccc(F)c(S(=O)(=O)N2CCOCC2)c1)NC1CCCCC1 | 2.3 | 71.2* | -2.0 | -1.4 | 2.2 | 60.3*
